# Reference: PMC5540273 (PLoS ONE, 2017)
# Like-named read-outs stand apart in the source and are kept apart here.
# How the values were obtained:
# [1] = system: JAK1(JH2domain-pseudokinase); settings: concentration: 1 μM, replicates: in singlicate; n = 1
# [2] = system: JAK2(JH1domain-catalytic); settings: concentration: 1 μM, replicates: in singlicate; n = 1
# [3] = system: JAK3(JH1domain-catalytic); settings: concentration: 1 μM, replicates: in singlicate; n = 1
# JNK1 = system: T1, JNK1; settings: concentration: 1 μM, replicates: in singlicate; n = 1
# T1 construct: gene MAPK8
# JNK2 = system: T2, JNK2; settings: concentration: 1 μM, replicates: in singlicate; n = 1
# T2 construct: gene MAPK9
# JNK3 = system: T3, JNK3; settings: concentration: 1 μM, replicates: in singlicate; n = 1
# T3 construct: gene MAPK10
# KIT-autoinhibited = settings: concentration: 1 μM, replicates: in singlicate; n = 1
# KIT = settings: concentration: 1 μM, replicates: in singlicate; n = 1
# LATS1 = settings: n = 1
# LATS2 = settings: concentration: 1 μM, replicates: in singlicate; n = 1
# LCK = settings: concentration: 1 μM, replicates: in singlicate; n = 1
# LIMK1 = settings: concentration: 1 μM, replicates: in singlicate; n = 1
# LIMK2 = settings: concentration: 1 μM, replicates: in singlicate; n = 1
# LKB1 = system: T4, LKB1; settings: concentration: 1 μM, replicates: in singlicate; n = 1
# T4 construct: gene STK11
# LOK = system: T5, LOK; settings: concentration: 1 μM, replicates: in singlicate; n = 1
# T5 construct: gene STK10
# LRRK2 = settings: concentration: 1 μM, replicates: in singlicate; n = 1
# LTK = settings: concentration: 1 μM, replicates: in singlicate; n = 1
# LYN = settings: concentration: 1 μM, replicates: in singlicate; n = 1
# LZK = system: T6, LZK; settings: concentration: 1 μM, replicates: in singlicate; n = 1
# T6 construct: gene MAP3K13
# MAK = settings: concentration: 1 μM, replicates: in singlicate; n = 1
# [4] = concentration: 1 μM, replicates: in singlicate
# 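Further: KINOMEscan kinase panel screen.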
structure (smiles),measurement,setting,value
COc1cc(Nc2nccc(-c3c(-c4cccc(NC(=O)c5c(F)cccc5F)c4)nn4ncccc34)n2)cc(OC)c1OC [GSK327238],%Inh,[1],0%
same,%Inh,[2],6%
same,%Inh,[3],59%
same,%Inh,JNK1,39%
same,%Inh,JNK2,71%
same,%Inh,JNK3,23%
same,%Inh,KIT-autoinhibited,31%
same,%Inh,KIT,100%
same,%Inh,LATS1; [4],44%
same,%Inh,LATS2,28%
same,%Inh,LCK,99.8%
same,%Inh,LIMK1,42%
same,%Inh,LIMK2,8%
same,%Inh,LKB1,0%
same,%Inh,LOK,99.3%
same,%Inh,LRRK2,0%
same,%Inh,LTK,61%
same,%Inh,LYN,99.3%
same,%Inh,LZK,0%
same,%Inh,MAK,12%
COc1cccc(C(=O)Nc2cccc(Oc3ccc4nc(NC(=O)C5CC5)cn4n3)c2)c1,%Inh,[1],8%
same,%Inh,[2],13%
same,%Inh,[3],0%
same,%Inh,JNK1,0%
same,%Inh,JNK2,10%
same,%Inh,JNK3,0%
same,%Inh,KIT-autoinhibited,99.7%
same,%Inh,KIT,100%
same,%Inh,LATS1; [4],0%
same,%Inh,LATS2,0%
same,%Inh,LCK,99.2%
same,%Inh,LIMK1,19%
same,%Inh,LIMK2,23%
same,%Inh,LKB1,0%
same,%Inh,LOK,96.2%
same,%Inh,LRRK2,3%
same,%Inh,LTK,27%
same,%Inh,LYN,92.9%
same,%Inh,LZK,0%
same,%Inh,MAK,0%
CN1CCN(CCCNc2nccc(-c3c(-c4ccc(F)cc4)nn4cc(C(F)(F)F)ccc34)n2)CC1 [GW621581],%Inh,[1],0%
same,%Inh,[2],32%
same,%Inh,[3],0%
same,%Inh,JNK1,58%
same,%Inh,JNK2,91.7%
same,%Inh,JNK3,91.9%
same,%Inh,KIT-autoinhibited,0%
same,%Inh,KIT,7%
same,%Inh,LATS1; [4],0%
same,%Inh,LATS2,0%
same,%Inh,LCK,36%
same,%Inh,LIMK1,0%
same,%Inh,LIMK2,0%
same,%Inh,LKB1,5%
same,%Inh,LOK,0%
same,%Inh,LRRK2,69%
same,%Inh,LTK,0%
same,%Inh,LYN,0%
same,%Inh,LZK,0%
same,%Inh,MAK,3%
COc1ccc(Nc2nccc(N3CCC(NC(=O)Nc4cccc(OC)c4)C3)n2)cc1 (stereo not drawn) [GSK1379742],%Inh,[1],0%
same,%Inh,[2],26%
same,%Inh,[3],0%
same,%Inh,JNK1,14%
same,%Inh,JNK2,13%
same,%Inh,JNK3,0%
same,%Inh,KIT-autoinhibited,31%
same,%Inh,KIT,49%
same,%Inh,LATS1; [4],0%
same,%Inh,LATS2,0%
same,%Inh,LCK,13%
same,%Inh,LIMK1,4%
same,%Inh,LIMK2,0%
same,%Inh,LKB1,0%
same,%Inh,LOK,0%
same,%Inh,LRRK2,14%
same,%Inh,LTK,0%
same,%Inh,LYN,0%
same,%Inh,LZK,0%
same,%Inh,MAK,17%
CC(=O)Nc1nc2cnc(Nc3cc(NC(=O)c4cccc(C5(C#N)CC5)c4Cl)ccc3C)nc2s1,%Inh,[1],9%
same,%Inh,[2],0%
same,%Inh,[3],0%
same,%Inh,JNK1,0%
same,%Inh,JNK2,0%
same,%Inh,JNK3,0%
same,%Inh,KIT-autoinhibited,0%
same,%Inh,KIT,99.8%
same,%Inh,LATS1; [4],26%
same,%Inh,LATS2,0%
same,%Inh,LCK,91.1%
same,%Inh,LIMK1,0%
same,%Inh,LIMK2,0%
same,%Inh,LKB1,0%
same,%Inh,LOK,54%
same,%Inh,LRRK2,0%
same,%Inh,LTK,0%
same,%Inh,LYN,79%
same,%Inh,LZK,6%
same,%Inh,MAK,0%
Nc1ncc(-c2ccc3nccc(-c4ccncc4)c3c2)cc1S(=O)(=O)N1CCOCC1 [GSK1627798],%Inh,[1],0%
same,%Inh,[2],0%
same,%Inh,[3],0%
same,%Inh,JNK1,26%
same,%Inh,JNK2,19%
same,%Inh,JNK3,10%
same,%Inh,KIT-autoinhibited,0%
same,%Inh,KIT,16%
same,%Inh,LATS1; [4],0%
same,%Inh,LATS2,0%
same,%Inh,LCK,20%
same,%Inh,LIMK1,0%
same,%Inh,LIMK2,0%
same,%Inh,LKB1,0%
same,%Inh,LOK,0%
same,%Inh,LRRK2,0%
same,%Inh,LTK,0%
same,%Inh,LYN,0%
same,%Inh,LZK,0%
same,%Inh,MAK,22%
CCn1c(-c2nonc2N)nc2c(C#CC(C)(C)O)ncc(OCCCCN)c21.O=C(O)C(F)(F)F.O=C(O)C(F)(F)F [GSK507274],%Inh,[1],0%
same,%Inh,[2],60%
same,%Inh,[3],0%
same,%Inh,JNK1,25%
same,%Inh,JNK2,10%
same,%Inh,JNK3,11%
same,%Inh,KIT-autoinhibited,0%
same,%Inh,KIT,17%
same,%Inh,LATS1; 1 µM,0%
same,%Inh,LATS2,89%
same,%Inh,LCK,0%
same,%Inh,LIMK1,0%
same,%Inh,LIMK2,0%
same,%Inh,LKB1,0%
same,%Inh,LOK,0%
same,%Inh,LRRK2,45%
same,%Inh,LTK,0%
same,%Inh,LYN,0%
same,%Inh,LZK,0%
same,%Inh,MAK,88%
COc1cc(Nc2nccc(N3CCC(NC(=O)Nc4cccc(C(C)=O)c4)C3)n2)cc(OC)c1OC (stereo not drawn) [GSK1379753],%Inh,[1],11%
same,%Inh,[2],91.4%
same,%Inh,[3],0%
same,%Inh,JNK1,41%
same,%Inh,JNK2,29%
same,%Inh,JNK3,49%
same,%Inh,KIT-autoinhibited,0%
same,%Inh,KIT,86%
same,%Inh,LATS1; [4],0%
same,%Inh,LATS2,0%
same,%Inh,LCK,15%
same,%Inh,LIMK1,51%
same,%Inh,LIMK2,43%
same,%Inh,LKB1,0%
same,%Inh,LOK,20%
same,%Inh,LRRK2,0%
same,%Inh,LTK,100%
same,%Inh,LYN,60%
same,%Inh,LZK,0%
same,%Inh,MAK,30%
Cc1ccc(C)c(NC(=O)NC2CCN(c3ccnc(Nc4ccc(F)cc4)n3)C2)c1 (stereo not drawn) [GSK1379720],%Inh,[1],0%
same,%Inh,[2],0%
same,%Inh,[3],0%
same,%Inh,JNK1,45%
same,%Inh,JNK2,10%
same,%Inh,JNK3,0%
same,%Inh,KIT-autoinhibited,0%
same,%Inh,KIT,14%
same,%Inh,LATS1; [4],12%
same,%Inh,LATS2,0%
same,%Inh,LCK,0%
same,%Inh,LIMK1,9%
same,%Inh,LIMK2,0%
same,%Inh,LKB1,2%
same,%Inh,LOK,0%
same,%Inh,LRRK2,0%
same,%Inh,LTK,17%
same,%Inh,LYN,4%
same,%Inh,LZK,41%
same,%Inh,MAK,6%
